From PubChem BioAssay
Most compounds without a hit are left out; they make up all but 7.7% or so of the library.
PD-1 reverse act: activators reversing PD-1 mediated T-cell inhibition; primary human CD4 T cells, PD-L1 beads, CellTiter-Glo 96 h; activation, % (concentration not given with the values); 29,000 tested, under 10 active; AID 2316; call rule not given here
NOMO-1 viab: STK33 inhibitor candidate reducing NOMO-1 cell viability; NOMO-1 AML viability, CellTiter-Glo luminescence, 72 h; inhibition, % (concentration not given with the values); 37,000 compounds, 7.5% hits; in the data active = inhibition above about 80%; inconclusive = no clear call, values can overlap the other calls
Shh pathway inh: blocks Sonic Hedgehog signaling. 22,000 compounds, 2.1% hits. Shh-LIGHT2 Gli-luciferase reporter, 30 h. inhibition, % (no concentration beside the values);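 active = mean inhibition across valid replicates above about 65%, limit read from the data; inconclusive = mean under the limit, yet half or more replicates past it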;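 also: pathway switched on by Shh-conditioned medium diluted 1 in 25 in low serum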
A number is an active result; – = inactive; ? = inconclusive; · = no result shown.

SMILES	PD-1 reverse act	NOMO-1 viab	Shh pathway inh
CCC1(C)CC(=O)NC(=O)C1	–	–	–
CCC[C@H]1C[C@H]2OC(=O)c3c(cc(OC)c(OC)c3O)[C@H]2O1	–	–	–
CC(=O)c1cccc(NC(=O)CSC2c3ccccc3-c3ccccc32)c1	–	–	·
CC(C)NCC(O)c1ccc(N)c(C#N)c1 (stereo not drawn)	·	–	–
Cc1cc(Br)c(NC(=O)C2C(C)(C)C2(C)C)c(Br)c1	–	89	65
CC(C)N(C(=O)CCl)c1ccccc1	·	111	71
COCc1cc(OC(=O)N(C)C)nc2c1c(C)nn2C	–	–	·
C[C@H]1O[C@@H](O[C@H]2C[C@@H](O)[C@]3(CO)C4C(CC[C@]3(O)C2)[C@@]2(O)CC[C@H](C3=CC(=O)OC3)[C@@]2(C)C[C@H]4O)[C@@H](O)[C@@H](O)[C@H]1O (stereo partly drawn)	–	121	–
C=CC1C[N+]2([O-])CCC1CC2C(O)c1ccnc2ccc(OC)cc12 (stereo not drawn)	·	·	–
C=C(C)[C@H]1O[C@H]2CC[C@@]3(C)[C@@](O)(CC[C@H]4[C@@H]5OC(C)(C)[C@H]6C[C@@H]7C(=C)Cc8c(Cl)cc9[nH]c(c5c9c8[C@@]76O)[C@@]43C)[C@]23O[C@@H]3[C@H]1O	·	116	–
CCOc1ccc(CN(CCc2ccc3c(c2)OCO3)Cc2ccccc2)cc1	–	–	·
CCOC(=O)c1cc(C(C)(C)C)nc(OC(=O)N(C)C)c1C#N	–	101	–
O=C(Cn1cc(C(=O)c2ccccc2)c2ccccc21)NCC1CCCO1 (stereo not drawn)	–	–	·
CC[C@H]1CN2CC[C@H]1C[C@H]2[C@H](O)c1ccnc2ccc(OC)cc12	–	–	–
O=c1c2ccccc2nc(C(F)(F)F)n1-c1ccccc1	–	–	–
CCOC(=O)c1c(C)n(C(C)C)c2ccc(OC(=O)c3ccccc3)cc12	–	–	–
CC1OC(O[C@H]2C[C@@H](O)[C@]3(CO)[C@H]4[C@H](O)C[C@]5(C)[C@@H](C6=CC(=O)OC6)CC[C@]5(O)[C@@H]4CC[C@]3(O)C2)C(O)C(O)C1O (stereo partly drawn)	–	98	–
O=c1c2ccccc2nc(CSc2ccccn2)n1-c1cccc(C(F)(F)F)c1	–	–	·
O=C(CCCN1CCC2(CC1)C(=O)N(Cc1cccc(F)c1)CN2c1ccccc1)c1ccc(F)cc1	·	91	?
CN1CCN(c2ccc3ccccc3n2)CC1	–	–	–
CO/C1=C/C(C)=C/[C@@H](C)[C@@H](O)[C@@H](C)C/C(C)=C/C=C\[C@H](OC)[C@@H]([C@@H](C)[C@@H](O)[C@H](C)[C@@]2(O)C[C@@H](O)[C@H](C)[C@@H](C(C)C)O2)OC1=O	–	142	97
CCC1C2CC[N+]3([O-])CCC4(C(=C2C(=O)OC)Nc2c(OC)cccc24)C13 (stereo not drawn)	–	–	–
c1ccc(CSc2nnc(-c3ccccc3)o2)cc1	–	–	–
CC[C@H]1CN2CC[C@H]1C[C@@H]2[C@@H](O)c1ccnc2ccc(OC)cc12	–	–	–
O=c1c2ccccc2[se]n1-c1ccccc1	–	141	?
SMILES	PD-1 reverse act	NOMO-1 viab	Shh pathway inh
NC1C[C@H]1c1ccccc1 (stereo partly drawn)	·	–	–
Clc1ccc(C(c2ccc(Cl)cc2)C(Cl)(Cl)Cl)cc1	·	–	–
CCc1cccc(C)c1N(C(=O)CCl)C(C)COC (stereo not drawn)	·	–	–
CCC12CCCN3CCC4(c5ccc(OC)c(O)c5N(C(C)=O)C4CC1)C32 (stereo not drawn)	–	–	–
C/C=C(\C)[C@H](O)[C@H](C)/C=C(C)/C=C/C/C(C)=C/Cc1[nH]c(OC)c(OC)c(=O)c1C	–	99	–
CCC1CN2CCC3(C(=O)Nc4cccc(O)c43)C2CC1/C(=C/OC)C(=O)OC (stereo not drawn)	–	–	–
COC1CC(O[C@H]2CC[C@@]3(C)C(CCC4C3CC[C@]3(C)C(C5=CC(=O)OC5)CCC43O)C2)OC(C)C1OC1OC(COC2OC(CO)C(O)C(O)C2O)C(O)C(O)C1O (stereo partly drawn)	–	119	–
CCC1CC2CC3(C(=O)OC)c4[nH]c5ccc(OC)cc5c4CCN(C2=O)C13 (stereo not drawn)	–	–	–
CC(=O)OCC(=O)[C@H]1CC[C@H]2[C@@H]3CC[C@H]4C[C@H](O)CC[C@]4(C)[C@H]3C(=O)C[C@]12C	·	–	–
c1cncc(C2=NCCC2)c1	–	–	–
C[C@@]12C[C@@H](c3ccoc3)OC(=O)C1CC[C@]1(C)[C@H]2[C@H]2C=C[C@]1(O)C(=O)O2 (stereo partly drawn)	–	–	–
COc1cc2c(cc1OC)C13CCN(C)CC4=CCOC5CC(=O)N2C1C5C4CC3=O (stereo not drawn)	–	–	–
O=C1CSC(c2ccccc2Cl)c2cc(Cl)ccc2N1 (stereo not drawn)	–	–	–
N[C@H]1C[C@@H]1c1ccccc1	–	–	?
C[C@]12CC[C@H](O)C[C@H]1CC[C@@H]1[C@@H]2C[C@@H](O)[C@]2(C)[C@@H](C3=CC(=O)OC3)CC[C@]12O	–	98	–
COC(=O)C12CC3CC(C(C)O)C1N(CCc1c2[nH]c2ccc(OC)cc12)C3 (stereo not drawn)	–	–	–
CC1(C)C(C(=O)Nc2ccccc2C#N)C1(C)C	–	–	–
CC[C@H]1CN2CCc3cc(OC)c(OC)cc3[C@@H]2C[C@@H]1C[C@H]1NCCc2cc(O)c(OC)cc21	·	120	86
Cc1ccc(-n2c(CNCc3cccnc3)nc3ccccc3c2=O)cc1	–	–	·
Oc1cccc2cccnc12	·	111	–
CC(C)[C@]12O[C@H]1[C@@H]1O[C@]13[C@]1(O[C@H]1C[C@H]1C4=C(CC[C@@]13C)C(=O)OC4)[C@@H]2O	·	114	–
OCC1OC(n2cnc3cc(Cl)c(Cl)cc32)[C@@H](O)[C@H]1O (stereo partly drawn)	–	–	–
C[C@@H]1O[C@@H](O[C@H]2C[C@@H](O)[C@]3(CO)C4C(CC[C@]3(O)C2)[C@@]2(O)CC[C@H](C3=CC(=O)OC3)[C@@]2(C)C[C@H]4O)[C@H](O)[C@H](O)[C@H]1O (stereo partly drawn)	·	107	–
COC1CC(OC2CCC3(C)C(CCC4(O)C3CC(OC(=O)c3ccccc3)C3(C)C(O)(C(C)=O)CCC43O)C2)OC(C)C1OC1CC(OC)C(OC2OC(C)C(O)C(OC)C2O)C(C)O1 (stereo not drawn)	–	–	–
COC(=O)[C@@]12C(=O)C(C)C(=O)[C@]1(C)C(C)=C[C@H]1[C@]3(C=O)CC[C@H](OC(C)=O)C(C)(C)[C@H]3CC[C@@]12C (stereo partly drawn)	·	·	–
COc1cc2c(cc1O)CCNC2C (stereo not drawn)	·	–	–
